Experimental data from the supplement of paper PMC10105736.
Unmarked numbers belong to inactive results.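 How the source made its calls: active = MAPPIT score above the 99th percentile of random reference set scores in the same batch; inactive = at or below it.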

How the values were obtained:
Assay in all cases: MAPPIT interaction score (arbitrary units); higher = stronger binary interaction signal, active = hit call of the paper
Ptp61F = settings: MAPPIT configuration: N-N; pair source set: Lit-BS-16
RFeSP = settings: MAPPIT configuration: N-N; pair source set: RRS
REPTOR-BP = settings: MAPPIT configuration: N-N; pair source set: Curagen_high_conf
Prp3 = settings: MAPPIT configuration: N-N
RIC-3 = settings: MAPPIT configuration: N-C; pair source set: screen_3
Sod3 = settings: MAPPIT configuration: N-C; pair source set: screen_4
ReepB = settings: MAPPIT configuration: N-N; pair source set: Finley_Y2H
Pu = settings: MAPPIT configuration: N-C; pair source set: screen_4
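Further: HEK293T cells with Epo stimulation, STAT-responsive firefly luciferase reporter, fold induction versus unstimulated cells divided by the larger fold induction of two negative controls lacking either bait or prey.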

B1: Cyp9f2 (protein)
chain: MLWEFFALFAIAAALFYRWASANNDFFKDRGIAYEKPVLYFGNMAGMFLRKRAMFDIVCDLYTKGGSKKFFGIFEQRQPLLMVRDPDLIKQITIKDFDHFINHRNVFATSSDDDPHDMSNLFGSSLFSMRDARWKDMRSTLSPAFTGSKMRQMFQLMNQVAKEAVDCLKQDDSRVQENELDMKDYCTRFTNDVIASTAFGLQVNSFKDRENTFYQMGKKLTTFTFLQSMKFMLFFALKGLNKILKVELFDRKSTQYFVRLVLDAMKYRQEHNIVRPDMINMLMEARGIIQTEKTKASAVREWSDRDIVAQCFVFFFAGFETSAVLMCFTAHELMENQDVQQRLYEEVQQVDQDLEGKELTYEAIMGMKYLDQVVNEVLRKWPAAIAVDRECNKDITFDVDGQKVEVKKGDVIWLPTCGFHRDPKYFENPMKFDPERFSDENKESIQPFTYFPFGLGQRNCIGSRFALLEAKAVIYYLLKDYRFAPAKKSCIPLELITSGFQLSPKGGFWIKLVQRN
Ptp61F
  MAPPIT interaction score: -0.452

B2: E(spl)m4-BFM (protein)
chain: MCQNKINTNNTMTIKSNKKLSYSVKKLLQKIFKQQQRVEEEQNLKNALKANSLESLESMENSRNADLESASICASLESCENEANERLSQSCEIEDYDFEQLPTVPVHFVRTAHGTFFWTAVSDLPADNDLVEPLYCSTSNAIAIPQDRWVQA
RFeSP
  MAPPIT interaction score: 0.268

B3: REPTOR (protein)
chain: MTENQLYPMSSEFFDTGSNSSSNTLKYDLYSLGSTVVGAALPTLTINTGYGSSSSNNNNTNNNNNNSSSHSSSSNCSTSTTNTCNVMLSTTAITIPRSSNHNQIHHHPYQQSDLQTPRHHPSPLHTLPSMTHQQNQLQQQQQQQHHNQQQQLQQSHLALGELSDFGLDALDAASLSPTLLQDVSLSAVSPLSTTLYNGNTSGAGSSNGIGSGSGGYFTPDMSHSLSLNVVSEQVLLQEATTPNELLYEMTPNSNAMWSDISSAIIHTKHEPFSLDDDYIFPNDKAEIQAADLSDLNGGDFLDVIGNIEDFLPQTAVTQSVNFLLSPQAQGQDALVAPPMELLQQQQQNHQQLQVGSLPQLQTLLTLSQQQQSNSSSTSPYEIYHSTPQKPQQQQLSASFSPGSQASQSPLTPPPPPHANRPQYQMVKSRNMQELIKKGFPMSSPPERSILSQSAALSPGGSSGFGSSASGNSTTTSNQTSGSAVRKSFGYQSAVENSQLSRLSSSAPTHLGLEHIWMRREPRQHLLSTGSLAEAESFSSLSTGSVLSPDGIDFSQDDEDDNSSENSDNYDDCSSDNGLSEDEDETRTSTPNHLSSSKGKERFFWQYNVQAKGPKGKRLVFQSKLEDPHVLNEVTDPVFSPTCSVRGIKVYKHSGKARKGDGNDLTPNARKLHNIGKELDKLSRTINDMTPVSELPFNVRPKSRKEKNKLASRACRLKKKAQHEANKIKLFGLEIEHSEFNVKAVEISYNPSIFVL
REPTOR-BP
  MAPPIT interaction score: 0.721

B4: Mettl14 (protein)
chain: MSDVLKSSQERSRKRRLLLAQTLGLSSVDDLKKALGNAEDINSSRQLNSGGQREEEDGGASSSKKTPNEIIYRDSSTFLKGTQSSNPHNDYCQHFVDTGQRPQNFIRDVGLADRFEEYPKLRELIKLKDKLIQDTASAPMYLKADLKSLDVKTLGAKFDVILIEPPLEEYARAAPSVATVGGAPRVFWNWDDILNLDVGEIAAHRSFVFLWCGSSEGLDMGRNCLKKWGFRRCEDICWIRTNINKPGHSKQLEPKAVFQRTKEHCLMGIKGTVRRSTDGDFIHANVDIDLIISEEEEFGSFEKPIEIFHIIEHFCLGRRRLHLFGRDSSIRPGWLTVGPELTNSNFNSELYQTYFAEAPATGCTSRIELLRPKSPPPNSKVLRGRGRGFPRGRGRPR
Prp3; pair source set: Curagen_high_conf
  MAPPIT interaction score: 1.8

B5: Nplp2 (protein)
chain: MAKLAICILVFALFALALSARVPREESNPAQEFLTKAQGDFNEFIEKLKALDAKKVEGLFKDGLNTVQEGLQKLNETFLQAPAAST
RIC-3
  MAPPIT interaction score: 0.0485
Sod3
  MAPPIT interaction score: 2.23

B6: CG4709 (protein)
chain: MEEYEAQLLVVEQALENAADDAQRQDLLALKNNLQELLALTRESGDEAPIDELPQQGDNLDDELQRLKSELNDLEAAGSSQTALDEERQLADLRTKYTAMVGEKCSAPHEHSWGTCYHNALICGVDDEVVMNSEGVLDARLRVLFTNPTHREMLPCSYYLEGECRFDEAKCRFSHGALVTGSSIRKYNPPDFHKLSRSRPVFALLPDRLWHRGRVLCVNFVEQICRVRLDGQDHKERERDFKFEELYPLTTDQDEDDELSSEESNSSMNDNSSDEAESDMDDLEEARRARMVELSLFTFKPTERLGAWEEFTRGIGSKLMEKMGYIHGTGLGSDGRGIVTPVSAQILPQGRSLDACMELREAANGDKDYFSVERKLKRAQRRQRKADEKAYVRESQRVDVFTFLNDSVLGPGESTQQGEQVTKKAKTNELQQHSTKTLNVETVRIADEIRRKQRDMAKVKQSLDRNSGDAQLQKRLQVQMQSHKQELATLQAQERSLSKEQQTRKSKNKMFEF
Prp3; pair source set: Lit-BM-16
  MAPPIT interaction score: 2.3

B7: Pdf (protein)
chain: MARYTYLVALVLLAICCQWGYCGAMAMPDEERYVRKEYNRDLLDWFNNVGVGQFSPGQVATLCRYPLILENSLGPSVPIRKRNSELINSLLSLPKNMNDAGK
ReepB
  MAPPIT interaction score: 2.66

B8: Pu (protein)
chain: MSFTRQLSEMSASELNDAIDDTNFPQAHILSRGRNNSVCSTSSTSGTSSLADRQQNQAEEATAIAGTPVEEVAPAPALVPLAGNQRPRLILKTNGSSPDSDGTQPKTPLTPRTSTTPGHEKCTFHHDLELDHKPPTREALLPDMARSYRLLLGGLGENPDRQGLIKTPERAAKAMLYFTKGYDQSLEDVLNGAVFDEDHDEMVVVKDIEMFSMCEHHLVPFYGKVSIGYLPCNKILGLSKLARIVEIFSRRLQVQERLTKQIAVAVTQAVQPAGVAVVVEGVHMCMVMRGVQKINSKTVTSTMLGVFRDDPKTREEFLNLVNSK
Pu
  MAPPIT interaction score: 5.06 (active)
